Records with an inconclusive call do not appear. Unmarked numbers belong to inactive results. Active and inactive are the calls of the source. Calls come from the whole dose curve.
target: Peroxisome proliferator-activated receptor delta (Homo sapiens) (UniProt Q03181); experiment: qHTS assay to identify small molecule agonists of the peroxisome proliferator-activated receptor delta (PPARd) signaling pathway (AID 743212); conditions: HEK293H PPARd-UAS-bla, beta-lactamase FRET ratio, 17 h; series mostly up to 62.6 µM; activation: at the top concentration
Sequence (Q03181 whole entry, looked up): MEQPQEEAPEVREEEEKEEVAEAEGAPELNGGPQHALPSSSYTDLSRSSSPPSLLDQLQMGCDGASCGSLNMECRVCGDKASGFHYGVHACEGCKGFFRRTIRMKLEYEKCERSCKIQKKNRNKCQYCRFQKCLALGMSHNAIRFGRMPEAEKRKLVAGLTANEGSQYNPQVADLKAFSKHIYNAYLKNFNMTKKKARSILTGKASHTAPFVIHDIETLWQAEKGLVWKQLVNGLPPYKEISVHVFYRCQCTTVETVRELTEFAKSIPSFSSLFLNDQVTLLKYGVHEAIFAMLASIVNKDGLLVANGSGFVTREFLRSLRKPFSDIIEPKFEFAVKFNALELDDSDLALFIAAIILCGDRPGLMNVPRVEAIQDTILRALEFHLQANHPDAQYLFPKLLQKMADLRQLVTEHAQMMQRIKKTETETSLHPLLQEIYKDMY
Description: U.S. Tox21 Program National Center for Advancing Translational Sciences [NCATS] NIH Chemical Genomics Center [NCGC] U.S. Environmental Protection Agency [EPA] National Institutes of Environmental Health Sciences [NIEHS] National Toxicology Program [NTP] U.S. Food and Drug Administration [FDA] Tox21 Assay Overview: The peroxisome proliferator-activated receptors (PPARs) are lipid-activated transcription factors of the nuclear receptor superfamily with three distinct subtypes namely PPAR alpha, PPAR delta (PPARd) and PPAR gamma. All these subtypes heterodimerizes with Retinoid X receptor (RXR) and have different physiological functions. […] To identify the compounds that activate PPAR-delta signaling, GeneBLAzer PPAR delta UAS-bla HEK293H cell line (Invitrogen, Carlsbad, CA, USA) containing a beta-lactamase reporter gene under the control of an Upstream Activator Sequence (UAS) was used to screen the Tox21 compound library.
Tox21 Assay Protocol Summary: PPARd-bla cells were dispensed at 3000 cells/6uL/well in 1536-well black wall/clear bottom plates using a Multidrop Combi (Thermo Fisher Scientific, Waltham, MA) dispenser. After the assay plates were incubated at 37 C and 5% CO2 for 5 h, 23 nL of compounds dissolved in DMSO, positive controls or DMSO only was transferred to the assay plate by a Pintool station (Kalypsys, San Diego, CA). The assay plates were incubated at 37C for 17 h. After 1 uL of LiveBLAzerTM B/G FRET substrate was added using a Bioraptr Flying Reagent Dispenser (FRD) workstation (Beckman Coulter, Indianapolis, IN, USA), the plates were incubated at room temperature for 2 h, and fluorescence intensity was measured by an Envision plate reader (PerkinElmer, Shelton, CT).
% is set by controls: 0 for no effect and ±100 for the full control effect.

Structure (SMILES)	activation	outcome
NCCc1cc(O)c(O)cc1O	3.85%	–
COCc1cnc(C2=NC(C)(C(C)C)C(=O)N2)c(C(=O)O)c1 (stereo not given)	0.912%	–
CCOP(=O)(SC(C)CC)N1CCSC1=O (stereo not given)	0.574%	–
CCC1(CCC(C)C)C(=O)NC(=O)NC1=O	11.9% [at 81.1 µM]	–
O=C(O)C(O)C(O)C(=O)O (stereo not given)	5.64%	–
Cc1ccccc1	-1.62%	–
C[C@H](N)[C@H](O)c1ccc(O)c(O)c1	3.76%	–
CC(C)(c1ccccc1)c1cc(-n2nc3ccccc3n2)c(O)c(C(C)(C)c2ccccc2)c1	-2.41%	–
Cc1cnc(C2=NC(C)(C(C)C)C(=O)N2)c(C(=O)O)c1 (stereo not given)	-1.89%	–
COP(=O)(OC)OC(Br)C(Cl)(Cl)Br (stereo not given)	–	inactive
COc1ccc2c(c1OC)C(=O)O[C@H]2[C@@H]1c2cc3c(cc2CCN1C)OCO3	-3.92%	–
CCOC(=O)c1cn2nc(OP(=S)(OCC)OCC)cc2nc1C	-4.75%	–
CCCN(CCC)C(=O)Cc1c(-c2ccc(Cl)cc2)nc2ccc(Cl)cn12	-6.54%	–
CNC(=O)Oc1cccc(N=CN(C)C)c1	9.73%	–
CCCC1CCCCN1 (stereo not given)	1.79%	–
C[C@H]1O[C@H](OC2[C@@H](O)[C@@H](O)C(O)[C@H](O)[C@H]2O)[C@@H](N)C[C@@H]1N=C(N)C(=O)O (stereo not given in full)	-3.22%	–
Cc1nnc(-c2ccccc2)c(=O)n1N	1.33%	–
CCCC[N+](CCCC)(CCCC)CCCC	-2.02%	–
OCC1CO1 (stereo not given)	–	inactive
C[C@H]1[C@@H]2Cc3ccc(O)cc3[C@@]1(C)CCN2C	-4.58% [at 232 µM]	–

Structure (SMILES)	activation	outcome
O=C1NC(=O)C(=O)C(=O)N1	3.55% [at 81.1 µM]	–
O=C(NCNC(=O)NC1C(=O)NC(=O)N1CO)NC1C(=O)NC(=O)N1CO (stereo not given)	-0.789%	–
CCC1(CC)C(=O)NC(=O)NC1=O	6.78%	–
C1CS1	0.0623% [at 81.1 µM]	–
C=CCSSCC=C	2.55%	–
CC[N+]1(CCOC(=O)C(O)(c2ccccc2)c2ccccc2)CCCCC1	-1.94%	–
O=C(Cc1ccccc1)c1ccccc1	-0.615%	–
COC1CC(=C(c2cccs2)c2cccs2)C[N+](C)(C)C1 (stereo not given)	-0.399%	–
CCCCCCCCCCCCCCCl	-0.808% [at 81.1 µM]	–
O=[N+]([O-])c1cc(Cl)c(Cl)cc1Cl	-2.39%	–
Nc1ccc2c(c1)Cc1ccccc1-2	1.77%	–
OC[P+](CO)(CO)CO	2.89%	–
CCCN(CCOc1c(Cl)cc(Cl)cc1Cl)C(=O)n1ccnc1	0.253%	–
CC(C)(C)N(NC(=O)c1ccc(Cl)cc1)C(=O)c1ccccc1	0.98%	–
CC(C)[C@@H](C(=O)O[C@@H](C#N)c1cccc(Oc2ccccc2)c1)c1ccc(Cl)cc1	3.48%	–
CCC[N+](CCC)(CCC)CCC	-0.0982%	–
C[Si](Cn1cncn1)(c1ccc(F)cc1)c1ccc(F)cc1	–	inactive
CCNC(=O)NC(=O)/C(C#N)=N/OC	-2.39%	–
O=C(CCl)CCl	-10.4%	–
CCOP(=S)(OCC)Oc1ccc(S(C)=O)cc1 (stereo not given)	1.34%	–
